Data on 26 compounds can be found in PubChem BioAssay (EPA / NIEHS).

Several values for one entry are separate records, joined by “and”; a condition that tells them apart may be missing. Identical values can stand only once. Some compounds were tested as several samples or in several runs, with calls that do not always agree. Activity calls are given as the source filed them. The calls were made as follows: active = hit-call score of the fitted dose curve at least 0.9, where 1 is the maximum; inactive = score below 0.9.

The first experiment is described as follows: APR_HepG2_MitoticArrest_72hr: Apredica 72-hour HepG2 Assay for Mitotic Arrest (AID 2282918). The settings on record: high-content imaging, actives raise or lower the signal. The essentials: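 Using high-content imaging of fixed HepG2 cells, phospho-histone H3 signal was measured following a 72 hr incubation with ten-point compound dilutions up to 200 uM. DMSO served as the negative control and baseline for bidirectional curve fitting.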
With `CCCCNC(=O)n1c(NC(=O)OC)nc2ccccc21`, the call was inactive.

With `COC(=O)c1ccccc1C(=O)OC`, the compound was called inactive.

With `COP(=S)(OC)Oc1nc(Cl)c(Cl)cc1Cl`, the compound was called inactive.

In the case of `Cc1cc(Cl)ccc1OCC(=O)O`, the outcome was inactive.

For the compound `CON(C)C(=O)Nc1ccc(Cl)c(Cl)c1`, the outcome was inactive.

As to `COc1ccc(C(c2ccc(OC)cc2)C(Cl)(Cl)Cl)cc1`, the AC50 (as a rule, the concentration giving half of the maximal activity seen) was 65 µM (active).

Consider `CCNc1nc(Cl)nc(NCC)n1`, for which the compound was called inactive.

For `CCCN(CCC)c1c([N+](=O)[O-])cc(S(N)(=O)=O)cc1[N+](=O)[O-]`, the AC50 was 34 µM (active) and 82.3 µM (active); the outcome was inactive.

Consider `CC(Oc1ccc(Cl)cc1Cl)C(=O)O` (stereo not given), for which the call was inactive.

For the compound `CN(C)C(=S)SSC(=S)N(C)C`, the AC50 was 19.8 µM (active).

With `CCON=C(CC)C1=C(O)CC(c2c(C)cc(C)cc2C)CC1=O` (stereo not given), the result was inactive.

As to `CS/C(C)=N/OC(=O)N(C)SN(C)C(=O)O/N=C(\C)SC`, the outcome was inactive.

Take `CCCCNC(=O)OCC#CI`: the AC50 was 9.07 µM (active) and the compound was called inactive.

In the case of `C=CCC1=C(C)[C@@H](OC(=O)[C@@H]2[C@@H](C=C(C)C)C2(C)C)CC1=O`, the AC50 is 67.4 µM (active).

A further experiment in a line: APR_HepG2_MicrotubuleCSK_72hr: Apredica 72-hour HepG2 Assay for Microtubule CSK Stabilty (AID 2282919). The settings on record: HepG2 microtubule cytoskeleton, high-content imaging, actives raise or lower the signal. Summed up:
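Ten-point dosing (0.39–200 uM, 0.5% DMSO) of HepG2 for 72 hr, with taxol as the cytoskeletal positive control. The cells were formaldehyde-fixed and then stained with alpha-tubulin/Cy5 and Hoechst. Imaging at 20x used a −2 um Z offset for tubulin.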
On to `O=C(O)COc1nc(Cl)c(Cl)cc1Cl`, for which the call was inactive.

Consider `CC(C)(C)c1ccc(CSc2cnn(C(C)(C)C)c(=O)c2Cl)cc1`, for which the AC50 is 7.56 µM (active).

Turning to `COC(=O)C(C)Oc1ccc(Oc2ccc(Cl)cc2Cl)cc1` (stereo not given), the outcome was inactive.

With `CCOC(=O)C(Cl)Cc1cc(-n2nc(C)n(C(F)F)c2=O)c(F)cc1Cl` (stereo not given), the call was inactive.

For `CC1=C(C(=O)Nc2ccccc2)SCCO1`, the outcome was inactive.

For `COc1cnc(OC)n2nc(NS(=O)(=O)c3c(OCC(F)F)cccc3C(F)(F)F)nc12`, the compound was called inactive.

As for `CO/C=C(/C(=O)OC)c1ccccc1Oc1cc(Oc2ccccc2C#N)ncn1`, the compound was called inactive.

`CCOC(=O)CC(SP(=S)(OC)OC)C(=O)OCC` (stereo not given): the result was inactive.

`CC(C)Oc1cc(-n2nc(C(C)(C)C)oc2=O)c(Cl)cc1Cl`: the AC50 was 52.6 µM (active).

For the compound `N#CC(CCc1ccc(Cl)cc1)(Cn1cncn1)c1ccccc1` (stereo not given), the outcome was inactive.

Take `Cc1c(F)c(F)c(COC(=O)C2C(/C=C(\Cl)C(F)(F)F)C2(C)C)c(F)c1F` (stereo not given): the call was inactive.

In the case of `COc1nc(C)nc(NC(=O)NS(=O)(=O)c2ccccc2Cl)n1`, the result was inactive.

As for `CCCCNC(=O)n1c(NC(=O)OC)nc2ccccc21`, the compound was called inactive.

With `COC(=O)c1ccccc1C(=O)OC`, the compound was called inactive.

As for `COP(=S)(OC)Oc1nc(Cl)c(Cl)cc1Cl`, the call was inactive.

Consider `Cc1cc(Cl)ccc1OCC(=O)O`, for which the result was inactive.

On to `CON(C)C(=O)Nc1ccc(Cl)c(Cl)c1`, for which the result was inactive.

`COc1ccc(C(c2ccc(OC)cc2)C(Cl)(Cl)Cl)cc1`: the AC50 is 71 µM (active).

On to `CCNc1nc(Cl)nc(NCC)n1`, for which the result was inactive.

`CCCN(CCC)c1c([N+](=O)[O-])cc(S(N)(=O)=O)cc1[N+](=O)[O-]`: the outcome was inactive.

Turning to `CC(Oc1ccc(Cl)cc1Cl)C(=O)O` (stereo not given), the outcome was inactive.

With `CN(C)C(=S)SSC(=S)N(C)C`, the AC50 is 3.39 µM (active).

In the case of `CCON=C(CC)C1=C(O)CC(c2c(C)cc(C)cc2C)CC1=O` (stereo not given), the outcome was inactive.

Take `CS/C(C)=N/OC(=O)N(C)SN(C)C(=O)O/N=C(\C)SC`: the compound was called inactive.

With `CCCCNC(=O)OCC#CI`, the AC50 is 18 µM (active) and the result was inactive.

On to `C=CCC1=C(C)[C@@H](OC(=O)[C@@H]2[C@@H](C=C(C)C)C2(C)C)CC1=O`, for which the AC50 is 79.5 µM (active).

A short description of a further experiment: APR_HepG2_P-H2AX_24hr: Apredica 24-hour HepG2 Assay for H2AX Phosphorylation (AID 2282920). The following applies: high-content imaging, actives raise or lower the signal. Summed up:
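Human HepG2 liver cells, treated 24 hr with test chemicals (0.39–200 uM, final DMSO 0.5% v/v), are fixed and co-stained for phospho-H2A.x and c-Jun with Hoechst. Imaged intensity is fitted in both directions against DMSO controls.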
As for `O=C(O)COc1nc(Cl)c(Cl)cc1Cl`, the call was inactive.

For the compound `CC(C)(C)c1ccc(CSc2cnn(C(C)(C)C)c(=O)c2Cl)cc1`, the compound was classed as inactive.

For `COC(=O)C(C)Oc1ccc(Oc2ccc(Cl)cc2Cl)cc1` (stereo not given), the compound was classed as inactive.

As for `CCOC(=O)C(Cl)Cc1cc(-n2nc(C)n(C(F)F)c2=O)c(F)cc1Cl` (stereo not given), the result was inactive.

With `CC1=C(C(=O)Nc2ccccc2)SCCO1`, the result was inactive.

Turning to `COc1cnc(OC)n2nc(NS(=O)(=O)c3c(OCC(F)F)cccc3C(F)(F)F)nc12`, the outcome was inactive.

Turning to `CO/C=C(/C(=O)OC)c1ccccc1Oc1cc(Oc2ccccc2C#N)ncn1`, the compound was classed as inactive.

Consider `CCOC(=O)CC(SP(=S)(OC)OC)C(=O)OCC` (stereo not given), for which the compound was classed as inactive.

With `CC(C)Oc1cc(-n2nc(C(C)(C)C)oc2=O)c(Cl)cc1Cl`, the compound was classed as inactive.

For the compound `N#CC(CCc1ccc(Cl)cc1)(Cn1cncn1)c1ccccc1` (stereo not given), the AC50 was 111 µM (active).

Turning to `Cc1c(F)c(F)c(COC(=O)C2C(/C=C(\Cl)C(F)(F)F)C2(C)C)c(F)c1F` (stereo not given), the call was inactive.

`COc1nc(C)nc(NC(=O)NS(=O)(=O)c2ccccc2Cl)n1`: the result was inactive.

For `CCCCNC(=O)n1c(NC(=O)OC)nc2ccccc21`, the AC50 was 23.6 µM (active).

As for `COC(=O)c1ccccc1C(=O)OC`, the compound was classed as inactive.

Consider `COP(=S)(OC)Oc1nc(Cl)c(Cl)cc1Cl`, for which the compound was called inactive.

With `Cc1cc(Cl)ccc1OCC(=O)O`, the result was inactive.

`CON(C)C(=O)Nc1ccc(Cl)c(Cl)c1`: the call was inactive.

For `COc1ccc(C(c2ccc(OC)cc2)C(Cl)(Cl)Cl)cc1`, the compound was classed as inactive.

In the case of `CCNc1nc(Cl)nc(NCC)n1`, the compound was called inactive.

In the case of `CCCN(CCC)c1c([N+](=O)[O-])cc(S(N)(=O)=O)cc1[N+](=O)[O-]`, the AC50 was 31.7 µM (active) and 35.9 µM (active); the result was inactive.

For the compound `CC(Oc1ccc(Cl)cc1Cl)C(=O)O` (stereo not given), the compound was called inactive.

With `CN(C)C(=S)SSC(=S)N(C)C`, the AC50 was 1.78 µM (active).

On to `CCON=C(CC)C1=C(O)CC(c2c(C)cc(C)cc2C)CC1=O` (stereo not given), for which the result was inactive.

Consider `CS/C(C)=N/OC(=O)N(C)SN(C)C(=O)O/N=C(\C)SC`, for which the compound was called inactive.

Turning to `CCCCNC(=O)OCC#CI`, the compound was called inactive.

For `C=CCC1=C(C)[C@@H](OC(=O)[C@@H]2[C@@H](C=C(C)C)C2(C)C)CC1=O`, the AC50 was 118 µM (active).
